Shown are actives, neighbours in structure and some others; about 17% of the full set was active somewhere.
TDP1 cell noCPT: qHTS for Inhibitors of human tyrosyl-DNA phosphodiesterase 1 (TDP1): qHTS in cells in absence of CPT; AID 686978, 2013; actives 15% (n = 420,000); DT40 Tdp1-/- hTDP1 cells, no CPT, ATP luminescence, 48 h; Potency, µM (titrated, usually from 46.2 µM), inactives show top-dose activity change, negative = growth inhibition, usual class: inhibitors; also: % is scaled to controls: 0 for no effect and ±100 for the full control effect; nearly all actives have a fitted effect of over 55% in size
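A cellular qHTS used chicken DT40 cells lacking endogenous Tdp1 but carrying stably transfected human TDP1. Compounds were applied without camptothecin, and cell growth kinetics were judged by ATP-dependent luminescence after ≥48 hr.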
ClpP mod: qHTS Assay for Activators of ClpP | actives 1.9% (n = 340,000) | purified B. subtilis ClpP, FRET peptide cleavage, 20 min | AID 651965, 2013 | Potency, µM (series often up to 57.5 µM), inactives show at the top dose activity change, negative = active | ATP-dependent Clp protease proteolytic subunit (Bacillus subtilis (strain 168)), P80244; active = well fitted falling curve with a large enough effect; inconclusive = small, poorly fitted or top-dose-only effect; inactive = no such curve, though single readings can be large or run the other way; also: the source files actives as falling curves though it sought activators and does not explain the sign; nearly all actives have a fitted effect of over 65% in size
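ClpP 10 microg/mL final, pH 8 Tris/KCl buffer with BSA, glycerol, Tween-20; compound pinned in; FRET-FV substrate; RT 20 min; Ex320/Em430; ΔFRET vs ADEP 5.8 microM, DMSO, no enzyme.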
DT40 TDP1 CPT: growth inhibition of DT40 Tdp1-/-;hTDP1 cells with camptothecin (screen for TDP1 inhibitors) | chicken DT40 Tdp1-/-;hTDP1 cells + 20 nM CPT, ATP luminescence, 48 h | Potency, µM (doses to about 46.2 µM), for the others: at the highest dose activity change, negative = growth inhibition, actives largely listed as inhibitors | actives 12% (n = 420,000) | AID 686979; also: % is scaled to controls: 0 for no effect and ±100 for the full control effect; nearly all actives have a fitted effect of over 55% in size
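Chicken DT40 Tdp1-/- cells stably complemented with human TDP1 were seeded at 400 cells/well in medium containing 20 nM camptothecin, exposed to pin-transferred compounds, and grown at 37 °C for at least 48 hr. Viability was read as ATP luminescence.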
TDP1 inh: inhibitors of human tyrosyl-DNA phosphodiesterase TDP1 | actives 0.28% (n = 350,000) | Q9NUW8 | Potency, µM (titrated, usually from 130 µM), inactives show at the highest dose activity change, negative = inhibition, actives largely listed as inhibitors | AID 485290 | recombinant TDP1, AlphaScreen DNA substrate cleavage; also: % is scaled to controls: 0 for no effect and ±100 for the full control effect; nearly all actives have a fitted effect of over 40% in size
Target sequence (Q9NUW8 whole entry, looked up): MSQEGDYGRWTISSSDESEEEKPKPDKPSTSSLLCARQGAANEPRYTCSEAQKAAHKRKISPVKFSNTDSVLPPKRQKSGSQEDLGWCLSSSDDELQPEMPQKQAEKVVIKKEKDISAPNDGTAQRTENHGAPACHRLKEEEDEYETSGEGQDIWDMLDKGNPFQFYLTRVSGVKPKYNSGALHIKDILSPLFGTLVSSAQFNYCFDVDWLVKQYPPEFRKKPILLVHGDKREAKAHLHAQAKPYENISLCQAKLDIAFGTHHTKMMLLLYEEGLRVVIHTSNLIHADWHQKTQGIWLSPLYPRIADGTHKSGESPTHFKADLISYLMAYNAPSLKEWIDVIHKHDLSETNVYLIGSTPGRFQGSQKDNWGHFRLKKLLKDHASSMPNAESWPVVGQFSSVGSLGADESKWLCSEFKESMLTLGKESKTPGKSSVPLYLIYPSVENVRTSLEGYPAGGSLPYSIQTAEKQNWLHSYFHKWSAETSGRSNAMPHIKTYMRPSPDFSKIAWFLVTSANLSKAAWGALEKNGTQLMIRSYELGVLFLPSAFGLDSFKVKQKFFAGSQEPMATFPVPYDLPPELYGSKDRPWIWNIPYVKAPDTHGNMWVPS
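Signal: AlphaScreen proximity between streptavidin donor and anti-FITC acceptor beads on intact substrate. Reaction: Tdp1 1 nM, substrate 15 nM final, 5 min RT after 15 min compound preincubation.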
* marks the source's active call; other numbers are inactive results; u = inconclusive; x = not tested or not shown; [ ] = another dose, or the depositor's remark. Unless noted, calls follow the shape of the dose curve; as a rule, active = well fitted curve in the direction sought with a large enough effect; inconclusive = small, poorly fitted or top-dose-only effect, or another doubt; inactive = no such curve, though single readings can be large; an effect the other way counts as inactive or inconclusive. Potency is read from the fitted curve at half-maximal effect.

SMILES	TDP1 cell noCPT	ClpP mod	DT40 TDP1 CPT	TDP1 inh
CCOc1ccc(N2CC(C(=O)NCCc3c[nH]c4ccc(OC)cc34)CC2=O)cc1 (centres undefined)	-23%	x	2%	x
O=C(Nc1ccc(Cl)cc1)c1cccs1	-20%	2%	-23%	6%
CCN(c1ccccc1)S(=O)(=O)c1ccc(OC)c(NC(=O)c2cccs2)c1	u	x	11%	0%
COc1ccccc1NC(=O)c1ccc(CN2C(=O)C(C)=C(c3ccc(C)c(C)c3)S2(=O)=O)cc1	u	-5%	u	3%
C[C@H](CO)N1C[C@H](C)[C@@H](CN(C)Cc2ccc3c(c2)OCO3)Oc2c(NC(=O)C3CCCCC3)cccc2C1=O	23µM*	0%	21µM*	5%
O=[N+]([O-])c1ccc2c(c1)C(N1CCN(CCO)CC1)Cc1ccc(F)cc1S2 (centres undefined)	u	-1%	u	x
COc1cccc(CNC(=O)[C@@H]2CCCN2C(=O)[C@@H]2CCCN2C(=O)c2cccs2)c1	-18%	0%	-12%	x
COc1ccc(NC(=O)C2CCCN2S(=O)(=O)c2ccc3c(c2)CC(C)N3C(C)=O)cc1OC (centres undefined)	0%	-1%	u	4%
CCCCC/C=C\C/C=C\CCCCCCCC(=O)NC(C)C(=O)O (centres undefined)	x	x	x	6%
O=C(CCC(=O)Nc1ccc(F)cc1)N/N=C/c1ccccc1	-7%	0%	0%	x
CCOC(=O)c1cccc(NC(=O)/C=C/c2ccc([N+](=O)[O-])cc2)c1	8.2µM*	10%	15µM*	5%
Cc1ccc(C(C)C)cc1NC(=O)Nc1ccc([N+](=O)[O-])cc1	3.7µM*	1%	4.6µM*	x
O=C(CSc1ccc(F)cc1)Nc1ccc(C2SCCS2)cc1	u	x	2%	5%
O=C1C2CC=CCC2C(=O)N1Cc1ccccc1 (centres undefined)	-10%	-2%	0%	-1%
COc1ccc(-c2noc(C3CCCN(C(=O)c4ccc(C)cc4)C3)n2)cc1 (centres undefined)	23µM*	x	23µM*	-1%
COCC(=O)N(C)[C@H]1C[C@H]2c3cc(N4CCN(C)CC4)ccc3CCN2C(=O)[C@H]1[C@H](C)O	2%	-1%	-5%	x
CN1/C(=C\C(=O)c2cncc(Br)c2)C(C)(C)c2ccccc21	2.6µM*	-1%	3.7µM*	-8%
COc1ccc(NC(=O)N(Cc2cccs2)Cc2cc3cc4c(cc3[nH]c2=O)OCO4)cc1	x	x	x	3%
C=CCCC(=O)Nc1nc(C)c(-c2csc(Nc3cc(OC)ccc3OC)n2)s1	2.6µM*	u	2.6µM*	9%
CC1=C(C(=O)Nc2ccc(Cl)cc2)C(c2ccccc2F)n2nc(SCc3cccc(Cl)c3)nc2N1 (centres undefined)	23µM*	0%	u	0%
COc1ccc(-c2c(C)oc3c(CN4CCN(C)CC4)c(O)ccc3c2=O)cc1	-19%	5%	-1%	7%
O=C1C=C(c2cc3ccccc3s2)C[C@@H](c2ccc(F)cc2)C1	u	-1%	u	1%
COC(=O)C1CCN(Cc2ccc3c(c2)CN(C(=O)c2cc(C)nc(C)n2)CCO3)CC1	-9%	x	8%[9.04 µM]	x
O=C(NCc1ccccc1)C(c1ccc(-c2ccccc2)cc1)N1CCN(CCN2CCOCC2)CC1 (centres undefined)	21µM*	1%	16µM*	x
CCCCOc1ccc(C(=O)NCC(=O)NCC(=O)OCC)cc1	u	1%	16µM*	5%
SMILES	TDP1 cell noCPT	ClpP mod	DT40 TDP1 CPT	TDP1 inh
O=C(COC(=O)CN1C(=O)c2ccccc2C1=O)NC1CCCC1	9%	0%	4%	8%
COc1ccccc1NC(=O)c1oc2ccccc2c1NC(=O)c1cccc(OC)c1OC	5.8µM*	u	5.8µM*	-4%
O=c1c(Cl)c(NCc2ccccc2)cnn1C12CC3CC(CC(C3)C1)C2	u	-3%	-7%	-1%
NC(=O)c1nsc(C(=O)N(c2ccccc2)C(C(=O)NCC2CCCO2)c2cccs2)c1N (centres undefined)	15µM*	2%	23µM*	-3%
O=C(O)c1cc(-c2ccccc2)c(N2CCOCC2)s1	2%	0%	-6%	-2%
Cc1nn(Cc2ccccc2Cl)c2sc(C(=O)Nc3nccs3)cc12	u	1%	-19%	0%
COc1ccc(Cl)cc1NS(=O)(=O)c1cccc2cccnc12	u	0%	u	x
CCN(C(=O)CCCCC(=O)N(CC)c1ccccc1)c1ccccc1	18µM*	x	u	x
CCOC(=O)c1cnc2ccc(C)cc2c1NCCc1ccc(OC)c(OC)c1	15µM*	-5%	15µM*	x
CC(CCc1ccccc1)NC(=O)c1ccccc1Cl (centres undefined)	5%	x	11%	x
COc1ccc(CCCNC(=O)C2Cc3c(-c4ccc(NC(C)=O)cc4)ccnc3O2)cc1 (centres undefined)	18µM*	4%	16µM*	x
Cc1ccc(S(=O)(=O)N2CCC(C(=O)N3CCc4ccccc43)CC2)cc1C	18µM*	2%	u	-8%
CCn1c(SCc2nnc(-c3ccccc3)o2)nc2c1c(=O)n(C)c(=O)n2C	x	x	x	-1%
OC(c1ccc(Cl)c(F)c1)c1ncc(-c2ccccc2F)[nH]1 (centres undefined)	u	0%	16µM*	x
CCN(Cc1nc(-c2ccc(OC)cc2)oc1C)S(=O)(=O)c1ccc(Cl)cc1	u	-14%	u	-6%
Cn1c(SCC(=O)N(C2CCCCC2)C2CCCCC2)nnc1-c1cccs1	16µM*	-3%	u	5%
CCCCN(CC)C(=O)c1ccc2c(c1)NC(=O)c1ccccc1S2	-9%	0%	-24%	2%
CN1CCN(Cc2c(O)ccc3cc(-c4ccc(Cl)cc4)c(=O)oc23)CC1	u	4%	23µM*	3%
c1ccc(-c2nc(NCCCN3CCOCC3)c3ccccc3n2)cc1	u	-2%	9%	4%
O=C1ON=C(c2ccc(Cl)cc2)/C1=C/c1ccc(O)cc1	12µM*	x	7.3µM*	-2%
COc1ccc(C2C=C(c3ccccc3)Nc3nc(CCCO)nn32)cc1 (centres undefined)	u	24%	-25%	7%
CC(=O)NCCn1c(SCc2ccccc2C)nc2ccccc2c1=O	16µM*	-1%	u	5%
